# Pol kappa inh = blocks human DNA polymerase kappa activity; Q9UBT6; purified Pol kappa, fluorescent DNA synthesis assay, 10 min; Potency, µM (doses to about 107 µM), without a hit: at the highest dose activity, negative = inhibition, hits mostly inhibitors; 400,000 compounds, 0.53% hits; AID 588579; also: potency is read from the fitted curve at half-maximal effect; % is scaled to controls: 0 for no effect and ±100 for the full control effect
# Target sequence (Q9UBT6 whole entry, looked up): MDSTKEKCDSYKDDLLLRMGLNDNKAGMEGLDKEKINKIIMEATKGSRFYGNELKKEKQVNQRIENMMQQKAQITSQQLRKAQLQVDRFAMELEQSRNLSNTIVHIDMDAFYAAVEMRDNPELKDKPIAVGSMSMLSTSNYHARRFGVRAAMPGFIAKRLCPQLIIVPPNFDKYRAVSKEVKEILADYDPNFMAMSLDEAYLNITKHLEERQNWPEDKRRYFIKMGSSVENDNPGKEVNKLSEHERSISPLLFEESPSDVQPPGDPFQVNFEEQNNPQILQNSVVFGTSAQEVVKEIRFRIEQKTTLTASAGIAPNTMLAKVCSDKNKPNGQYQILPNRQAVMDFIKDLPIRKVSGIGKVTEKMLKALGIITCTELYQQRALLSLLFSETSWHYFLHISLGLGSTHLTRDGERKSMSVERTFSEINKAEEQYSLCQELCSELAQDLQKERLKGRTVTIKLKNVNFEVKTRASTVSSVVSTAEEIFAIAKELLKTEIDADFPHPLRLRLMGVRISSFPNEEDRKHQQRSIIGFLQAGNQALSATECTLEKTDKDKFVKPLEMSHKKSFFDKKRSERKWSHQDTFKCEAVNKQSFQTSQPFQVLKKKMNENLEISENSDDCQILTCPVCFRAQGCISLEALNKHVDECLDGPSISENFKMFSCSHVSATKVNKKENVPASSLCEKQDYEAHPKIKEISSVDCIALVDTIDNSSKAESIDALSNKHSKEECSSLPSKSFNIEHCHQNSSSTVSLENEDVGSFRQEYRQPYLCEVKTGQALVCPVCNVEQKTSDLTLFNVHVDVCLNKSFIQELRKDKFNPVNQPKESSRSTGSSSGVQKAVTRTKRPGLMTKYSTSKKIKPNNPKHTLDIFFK
#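 Fluorescent qHTS in 1536-well format: enzyme (10 nM) and compound sat 15 min at room temperature before 50 nM substrate (final) was added. Signal taken at 0 and 10 min; no-enzyme buffer wells were negative controls.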
# PI5P4Ka inh = blocks human PI5P4K alpha kinase activity. P48426. PI5P4Kalpha enzyme, ADP-Glo luminescence, 60 min; active compounds read low. max response, %. 330,000 compounds, 1.2% hits. AID 652105; active = max response of -50% or lower; inconclusive = between -30% and -50%; inactive = -30% or higher; also: value at the top dose of about 77 µM; % is scaled to controls: 0 for no effect and ±100 for the full control effect
#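 Human PI5P4Kalpha with substrate in 0.038 M HEPES pH 7.4, 0.28 mM EGTA, 0.1% CHAPS, 5% DMSO; reaction started with 5 microM ATP (final), 60 min at room temperature. ADP formed read by ADP-Glo luminescence.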
# POLI inh = DNA polymerase iota (human) inhibition; Pol iota fluorescent replication assay, 10 min; Q9UNA4; Potency, µM (titrated, usually from 115 µM), for the others: top-dose activity, negative = inhibition, usual class: inhibitors; 390,000 compounds, 1% hits; also: potency is read from the fitted curve at half-maximal effect
#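 Fluorescent replication assay read twice, at 0 min and 10 min after adding 50 nM (final) substrate. Enzyme (10 nM) and compounds were first incubated 15 min at room temperature; enzyme-free buffer wells were negative controls.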
# Pol beta inh = blocks human DNA polymerase beta activity | Pol beta primer extension/strand displacement, fluorescence kinetic | Potency, µM (highest dose often 114 µM), for the others: at the highest dose activity change, negative = inhibition, hits mostly inhibitors | 340,000 compounds, 1.3% hits; also: potency is read from the fitted curve at half-maximal effect; % is scaled to controls: 0 for no effect and ±100 for the full control effect
#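 Values derive from four-parameter Hill fits of normalized kinetic data: reads at 0 and 10 min following addition of 50 nM substrate to 10 nM Pol beta preincubated 15 min with compound.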
# WRN inhibitor = inhibitors of human WRN helicase | Q14191 | WRN helicase unwinding, fluorescent forked duplex, kinetic | Potency, µM (highest dose often 114 µM), inactives show top-dose activity change, negative = inhibition, usual class: inhibitors | 360,000 compounds, 0.46% hits | AID 651768; also: potency is read from the fitted curve at half-maximal effect; % is scaled to controls: 0 for no effect and ±100 for the full control effect; nearly all actives have a fitted effect of over 55% in size
#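 Primary qHTS, 1536-well format. 20 nM WRN + compound, 15 min RT; start with 100 nM forked fluorophore/quencher duplex, 2 mM ATP (final); kinetic read ex 525/em 598 nm.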
# POLH inh = DNA polymerase eta (human) inhibition. recombinant Pol eta, fluorescent DNA replication assay. Potency, µM (doses to about 114 µM), without a hit: at the top dose activity change, negative = inhibition, hits mostly inhibitors. 390,000 compounds, 1.2% hits. AID 588591; also: potency is read from the fitted curve at half-maximal effect; % is scaled to controls: 0 for no effect and ±100 for the full control effect
#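 Fluorescent replication assay: 50 nM final substrate added after a 15 min room-temperature compound preincubation with 10 nM enzyme. Signal taken at 0 min and again at 10 min.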
# ADP-Glo counter = ADP-Glo luciferase interference, PI5P4K counter-screen; 1,100 tested, under 10 active; ADP-Glo detection counter-screen, luciferase luminescence, no enzyme; Potency, µM (doses to about 76.9 µM), without a hit: at the top dose activity change, negative = inhibition, usual class: inhibitors; shares compounds with PI5P4Ka inh
# Numbers without * were called inactive; i = inactive; ? = inconclusive; / = no result given; [ ] = remark or other dose. Sampled rows, rich in hits. Any-hit rate of the full collection: about 2.8%. Unless noted, calls follow the shape of the dose curve; as a rule, active = well fitted curve in the direction sought with a large enough effect; inconclusive = small, poorly fitted or top-dose-only effect, or another doubt; inactive = no such curve, though single readings can be large; an effect the other way counts as inactive or inconclusive.
SMILES,Pol kappa inh,PI5P4Ka inh,POLI inh,Pol beta inh,WRN inhibitor,POLH inh,ADP-Glo counter
CN(C)C(=O)[C@H]1C[C@H]1[C@@H](O)[C@H](CO)NC(=O)[C@H](Cc1ccccc1)NC(=O)OC(C)(C)C,-20%,1,51%,12%,2%,-12%,/
CNC(=O)c1nc(C)n(-c2ccc(Cl)cc2Cl)n1,0%,-93*,61%,-17%,79µM*,-3%,-7%
CCc1ccc(NC(=O)CSC2=Nc3ccccc3C3=NC(CCC(=O)NCc4ccccc4OC)C(=O)N23)cc1 (stereo unspecified),0%[60.1 µM],/,-6%,33%,/,-14%,/
CCOC(=O)c1ccc(NC(=O)CCCn2c(=O)c3cccn3c3cccnc32)cc1,-31%,/,0%,?,/,-8%,/
COc1ccccc1CNc1nc(NCc2ccccc2)nc2ccsc12,/,/,/,/,-12%,/,-8%
CCOc1ccc(NC(=O)NCCN2CCN(c3cc(Cl)ccc3C)CC2)cc1,-7%,/,6%,-28%,/,-16%,/
O=C(NCc1cc([N+](=O)[O-])ccc1O)c1cccc(NS(=O)(=O)c2ccccc2)c1,1%,-66*,17%,3%,?,-17%,2%
CC(C)CCNC(=O)C1CCCN(S(=O)(=O)c2ccc3c(c2)CC(C)N3C(=O)C2CC2)C1 (stereo unspecified),16%,3,-10%,-5%,3%,-17%,/
NC(=O)[C@@H]1CC2(CC(c3cccc(NC(=O)COc4ccc(Cl)cc4)c3)=NO2)CN1C(=O)COc1ccc(Cl)cc1 (stereo partly specified),1%,-7,-19%,?,-7%,-15%,-9%
COc1ccc2[nH]cc(CCNC(=O)c3cnn(-c4ccc(C)cc4)c3C3CCN(C(=O)OC(C)(C)C)CC3)c2c1,-17%,/,-16%,-19%,/,-21%,/
CS(=O)(=O)c1nc(-c2ccc(F)cc2)cc(C(F)(F)F)n1,-11%,-3,?,23%,-8%,-5%,/
CCOc1ccc(S(=O)(=O)N(C(=O)c2ccco2)c2cc3sc(=O)oc3c3ccccc23)cc1,-8%,-58*,?,0%,?,-19%,2%
CN1C(=O)c2ccccc2Sc2ccc(NC(=O)N3CCN(c4ccccc4F)CC3)cc21,1%,/,?,1%,/,2%,/
O=C1C=C(NNC(=O)c2cccnc2)CC(c2ccco2)C1 (stereo unspecified),-23%,6,-21%,-24%,-10%,2%,/
CCc1c(C)sc(NC(=O)Cn2nc(C)c([N+](=O)[O-])c2C)c1C(N)=O,-4%,-58*,75%,19%,-20%,-15%,0%
COc1cccc(CNc2nc(NC(C)C)nc3ccsc23)c1,/,/,/,/,-6%,/,2%
COc1ccc(C(=O)N/C(=C/c2cccs2)C(=O)N2CCN(C)CC2)cc1,/,2,/,/,15%,1%,/
O=C(C[n+]1cccc(Br)c1)c1ccc(I)cc1,5%,/,27%,/,/,/,/
COC1CC(N)C2OC(c3ccccc3)OCC2O1 (stereo unspecified),/,3,/,/,-6%,0%,/
CCC(Cc1ccccc1)NC(=O)CSc1ccsc1[N+](=O)[O-] (stereo unspecified),-1%,0,3%,-11%,1%,-3%,/
O=C1NC(=Nc2ccc(O)cc2)S/C1=C/c1ccco1,-34%,?,7%,?,-10%,-10%,/
CCOc1ccc(NC(=O)C(=O)NCCc2sc(-c3ccc(C)cc3)nc2C)cc1,-3%[60.1 µM],/,38%,25%,/,-15%,/
COc1ccc(-c2nn(C)c3sc(C(=O)N4CCN(c5cccc(C)c5C)CC4)cc23)cc1OC,-3%,/,20%,18%,/,-11%,/
COc1ccccc1OC(=O)c1cc2ccccc2oc1=O,-16%,0,21%,11%,3%,-11%,/
COc1ccccc1NS(=O)(=O)c1ccc(C(=O)OCC(=O)NCc2ccco2)cc1,-34%,-60*,?,16µM*,-25%,?,-4%
SMILES,Pol kappa inh,PI5P4Ka inh,POLI inh,Pol beta inh,WRN inhibitor,POLH inh,ADP-Glo counter
CC(C)C(=O)Nc1ccccc1N1CCN(S(C)(=O)=O)CC1,3%,0,-8%,?,14%,2%,-5%
CCCNC(=O)Cn1nc(-c2ccc(F)cc2)c2cnc3ccc(F)cc3c21,23%,/,?,5%,/,4%,/
O=C(Nc1nc(-c2ccco2)cs1)c1ccccc1,?,-63*,?,0%,?,?,-2%
CC(=O)Nc1cccc(-c2ccnc3c2CC(C(=O)NCc2ccco2)O3)c1 (stereo unspecified),/,-50*,/,/,0%,/,5%
O=C(N/N=C/c1cc(Br)ccc1O)c1ccncc1,6%,-1,2%,32%,-6%,-20%,/
O=c1[nH]c2cc3c(cc2cc1CN(Cc1ccccc1)Cc1nnnn1Cc1ccco1)OCCO3,?,-54*,18µM*,32µM*,?,?,10%
CCN(CC)CCCCCC(=O)Nc1ccccc1C(=O)Nc1ccccc1,-22%,-19,-31%,33%,-15%,-19%,-4%
CCOC(=O)C1CN(S(C)(=O)=O)c2cc(CC(=O)OC)ccc2O1 (stereo unspecified),-8%,5,86%,0%,3%[57.1 µM],-24%,/
COc1ccc(Cn2c(/C=C/c3ccccc3)nc3ccccc32)cc1,-12%,/,-11%,29%,-8%,-1%,/
C[C@@H]1O[C@@H](OC[C@@H]2O[C@H](Oc3c(-c4ccc(O)cc4)oc4cc(O)cc(O)c4c3=O)[C@@H](O)[C@H](O)[C@H]2O)[C@H](O)[C@H](O)[C@H]1O,-3%,0,?,/,0%,4%,/
Cc1ccc(C(c2cc(Cl)c3cccnc3c2O)N2CCN(C)CC2)cc1 (stereo unspecified),-5%,-89*,93%,-13%,?,-22%,6%
COc1cc2c(cc1OC)[C@@H]1O[C@](c3ccsc3)(C2)Oc2cc(C)n(-c3ccccc3)c(=O)c21,/,/,/,11%[22.9 µM],/,/,/

# Compound activity (PubChem)
